Each structure is given as a SMILES string. The panel holds about 83,000 compounds, 20% with a hit somewhere; the sample as a whole holds those more often.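 Interpretation: 100, growth as untreated; towards 0, rising growth inhibition; 0, no net growth; 0 to -100, cell death. Compounds scoring below 10 were considered active.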 Unmarked numbers belong to inactive results. The source made the active and inactive calls.

Test systems include HCT-15 colon; HT29 colon; SNB-75 CNS; SNB-19 CNS; U251 CNS; PC-3 prostate; SK-MEL-5 melanoma; UACC-62 melanoma; LOX IMVI melanoma; SK-MEL-28 melanoma.
Common to all, as to assay: NCI-60 one-dose screen, 48 h (100 = growth as untreated, 0 = no growth, -100 = all killed)
Common to all, as to details: 10 µM unless noted

Regarding `CCN1CCN(c2nc3ccccc3c3c(=O)c4cc(F)ccc4sc23)CC1`, the growth was 48.2% in the assay with HCT-15 colon; 28% in the assay with HT29 colon; 39.7% in the assay on SNB-75 CNS; 80.9% with SNB-19 CNS; 46.5% with U251 CNS; 78% in the assay on PC-3 prostate. Further, the growth is 82.8% in the assay on SK-MEL-5 melanoma, 44.1% in the assay with UACC-62 melanoma, 60.9% with LOX IMVI melanoma and 78.2% with SK-MEL-28 melanoma.
Turning to `COC(=O)c1c2c(c(C)[n+]([O-])c1C)C(=O)C=C(NCc1ccc(F)c(Cl)c1)C2=O`, the growth in the assay on HCT-15 colon is -70.4% (active); in the assay on HT29 colon it was 3.68% (active); in the assay on SNB-75 CNS, -96.9% (active); with SNB-19 CNS it was -48.5% (active); with U251 CNS, -21.7% (active); in the assay with PC-3 prostate, -1.13% (active). In addition, the growth was -97.7% (active) with SK-MEL-5 melanoma, -70.8% (active) in the assay with UACC-62 melanoma, -64.5% (active) in the assay on LOX IMVI melanoma and -11.8% (active) with SK-MEL-28 melanoma.
Regarding `O=c1c2c(=NCCN3CCCC3)cc3c(=O)n(CCCN4CCOCC4)c(=O)c4c(-c5ccc(CN6CCCC6)cc5)cc(c(O)n1CCCN1CCOCC1)c2c4-3`, the growth in the assay on HCT-15 colon is -30% (active); with HT29 colon, -23.4% (active); in the assay on SNB-75 CNS, -83.5% (active); with SNB-19 CNS it was -9.24% (active); in the assay on U251 CNS, -19.4% (active); in the assay on PC-3 prostate, -47.2% (active). Further, the growth in the assay with SK-MEL-5 melanoma was -44.6% (active); with UACC-62 melanoma, -73.2% (active); in the assay on LOX IMVI melanoma, -78.2% (active); in the assay with SK-MEL-28 melanoma, -67.8% (active).
With `COc1ccc(/C=C(\C#N)c2cc3ccccc3n2C)cc1`, the growth with HCT-15 colon is 23.9%; in the assay on HT29 colon, 9.49% (active); in the assay with SNB-75 CNS it was 1.11% (active); in the assay on SNB-19 CNS, 32.8%; in the assay on U251 CNS, 15.9%; in the assay with PC-3 prostate, 38.8%. For the same compound, the growth with SK-MEL-5 melanoma was 23.2%; in the assay on UACC-62 melanoma it was 38.3%; in the assay with LOX IMVI melanoma, 39.4%; in the assay on SK-MEL-28 melanoma it was 62.1%.
Take `COc1cccc(OC(=O)c2ccccc2)c1OC(=O)c1ccccc1`: the growth with HCT-15 colon was 70.9%; in the assay with HT29 colon, 85.3%; with SNB-75 CNS it was 55.3%; with SNB-19 CNS, 73.5%; in the assay with U251 CNS it was 49.2%; in the assay on PC-3 prostate, 77%. Moreover, the growth is 56.9% in the assay with SK-MEL-5 melanoma, 66% with UACC-62 melanoma, 63% in the assay with LOX IMVI melanoma and 84.7% in the assay on SK-MEL-28 melanoma.
In the case of `CCCCCCCCCCCCCCn1c2ccccc2c2c3c(c4c5cc(OC)ccc5oc4c21)C(=O)NC3=O`, the growth was 94.9% in the assay with HCT-15 colon; 103% in the assay with HT29 colon; 81.4% with SNB-75 CNS; 105% with SNB-19 CNS; 99.8% with U251 CNS; 107% with PC-3 prostate. Moreover, the growth in the assay on SK-MEL-5 melanoma is 102%; in the assay with UACC-62 melanoma it was 101%; in the assay with LOX IMVI melanoma, 103%; in the assay on SK-MEL-28 melanoma, 107%.
In the case of `O=c1oc2ccccc2cc1-c1csc(N=Nc2c(O)[nH]c3ccc(Br)cc23)n1`, the growth with HCT-15 colon was 105%; with HT29 colon it was 109%; with SNB-75 CNS, 86.2%; in the assay on SNB-19 CNS it was 95.8%; in the assay with U251 CNS, 103%; in the assay with PC-3 prostate, 102%. The growth was 96.5% with SK-MEL-5 melanoma, 95% in the assay on UACC-62 melanoma, 99.9% with LOX IMVI melanoma and 101% in the assay with SK-MEL-28 melanoma.
As to `COc1cc2cc(Oc3ccc(NC(=O)Nc4ccc(Cl)c(C(F)(F)F)c4)cc3)c(C)nc2cc1OCCN1CCCCC1`, the growth in the assay with HCT-15 colon is -81.8% (active); with HT29 colon, -68% (active); in the assay with SNB-75 CNS, -57.9% (active); in the assay with SNB-19 CNS, -51.7% (active); in the assay on U251 CNS, -76.4% (active); with PC-3 prostate it was -55.3% (active). Further, the growth in the assay on SK-MEL-5 melanoma is -76.1% (active); with UACC-62 melanoma, 72.6%; with LOX IMVI melanoma it was -97.1% (active); with SK-MEL-28 melanoma, -86% (active).
Take `Brc1ccc(Br)nn1`: the growth in the assay with HCT-15 colon is -100% (active); in the assay with HT29 colon it was -37.2% (active); in the assay with SNB-75 CNS, 37.7%; in the assay with SNB-19 CNS, 17.7%; in the assay with U251 CNS it was -67.5% (active); in the assay on PC-3 prostate, -36.8% (active). Also, the growth in the assay on SK-MEL-5 melanoma was 8.56% (active); in the assay with UACC-62 melanoma it was 31.9%; with LOX IMVI melanoma, -93.7% (active); in the assay on SK-MEL-28 melanoma, -75.9% (active).
For `CC1SC(c2ccc(Cl)cc2)N(CCc2cccs2)C1=O` (stereo not given), the growth was 1.46% (active) in the assay on HCT-15 colon; -40.2% (active) in the assay on HT29 colon; -9.5% (active) in the assay on SNB-75 CNS; 12.4% with SNB-19 CNS; -8.49% (active) with U251 CNS; -1.67% (active) with PC-3 prostate. The growth in the assay on SK-MEL-5 melanoma is -99.2% (active); with UACC-62 melanoma, -46.3% (active); in the assay on LOX IMVI melanoma, -85.2% (active); in the assay on SK-MEL-28 melanoma, 8.16% (active).
With `O=C(NCc1cccnc1)c1ccc([N+](=O)[O-])o1`, the growth with HCT-15 colon is -68.1% (active); in the assay on HT29 colon, -68.5% (active); in the assay with SNB-75 CNS, -3.32% (active); with SNB-19 CNS, 16.8%; in the assay on U251 CNS, 4.88% (active); with PC-3 prostate, 24.5%. Also, the growth with SK-MEL-5 melanoma is 4.47% (active); in the assay with UACC-62 melanoma, -67.9% (active); in the assay on LOX IMVI melanoma it was -77.9% (active); in the assay with SK-MEL-28 melanoma, 17%.
Consider `COc1cccc(Nc2nc(NCCO)c3ccccc3n2)c1`, for which the growth in the assay on HCT-15 colon was 88.6%; with HT29 colon it was 100%; in the assay with SNB-75 CNS it was 63.7%; in the assay on SNB-19 CNS it was 76.9%; in the assay on U251 CNS it was 73.7%; with PC-3 prostate, 24.4%. The growth in the assay on SK-MEL-5 melanoma was 78.2%; in the assay on UACC-62 melanoma, 67.1%; in the assay with LOX IMVI melanoma, 75%; with SK-MEL-28 melanoma, 91.7%.

The record behind these values is PubChem BioAssay (NCI).
